{"source": "PubChem BioAssay"}
{"target": "Tumor necrosis factor receptor superfamily member 10B (Homo sapiens) (UniProt O14763)", "sequence (O14763 whole entry, looked up)": "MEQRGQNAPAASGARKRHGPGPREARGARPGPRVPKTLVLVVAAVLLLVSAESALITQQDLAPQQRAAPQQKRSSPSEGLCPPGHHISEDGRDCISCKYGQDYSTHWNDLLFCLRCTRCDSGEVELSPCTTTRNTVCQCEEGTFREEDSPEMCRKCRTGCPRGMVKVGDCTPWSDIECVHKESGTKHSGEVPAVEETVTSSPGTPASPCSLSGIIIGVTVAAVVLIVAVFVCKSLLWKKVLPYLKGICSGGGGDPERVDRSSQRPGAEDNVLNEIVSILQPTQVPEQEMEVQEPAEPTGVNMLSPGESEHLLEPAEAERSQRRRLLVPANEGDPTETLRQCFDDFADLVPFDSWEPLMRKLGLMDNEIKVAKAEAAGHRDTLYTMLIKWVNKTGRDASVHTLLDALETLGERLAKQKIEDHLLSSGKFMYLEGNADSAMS", "assay": "caspase-8 TRAIL sensitization, hit retest, confirmation, cell-based, NB7+caspase-8, with/without TRAIL, luminescence panel (AID 651596)", "settings": "NB7 neuroblastoma + caspase-8, TRAIL sensitization, luminescence viability, with TRAIL, mean of runs, at 10 µM, stronger effect = higher value; in the data active means activity above about 50%; inactive means the rest", "units": {"activity": "%"}}
{"smiles": "Cc1cc(C(=O)COC(=O)c2n[nH]c3ccccc23)c(C)n1C", "activity": 62.2}
{"smiles": "CCN(c1ccccc1)S(=O)(=O)c1ccc(OC)c(NC(=O)c2cc(F)c(F)c(F)c2F)c1", "activity": 63.3}
{"smiles": "Fc1cccc(C2NN=C(c3ccccc3)S2)c1", "note": "(stereo not given)", "activity": 58.6}
{"smiles": "CCCc1cc(=O)[nH]c(SCC(=O)c2c(N)n(CC(C)C)c(=O)n(C)c2=O)n1", "activity": 80.5}
{"smiles": "Cc1ccc(-c2cn3cc([N+](=O)[O-])ccc3n2)cc1", "activity": 50.9}
{"smiles": "COn1c(SCc2cccc(Cl)c2)nc2ccccc2c1=O", "activity": 52.4}
{"smiles": "O=C1C(=Cc2ccc(Cl)cc2)CCc2ccccc21", "activity": 85.8}
{"smiles": "CCCCCCc1cc2cc(C(=O)Nc3ccc(OC)cc3)c(=O)oc2cc1O", "activity": 36}
{"smiles": "O=C(Nc1ccccc1C(=O)N/N=C/c1ccncc1)c1ccccc1", "activity": 91.7}
{"smiles": "Cc1ccc2nc(-c3cccc(N)c3)[nH]c2c1", "activity": 71.5}
{"smiles": "O=C(N/N=C/c1ccccc1)c1ccc2c(c1)OCO2", "activity": 61.2}
{"smiles": "C[C@H](NC(=O)c1[nH]cnc1C(=O)Nc1ccc(CNC(=O)OC(C)(C)C)cc1)C(=O)OCc1ccccc1", "activity": 63.1}
{"smiles": "CCN1CCN(Cc2ccc(NC(=O)c3cc(NC(=O)C(=O)c4c[nH]c5ccccc45)cc(OC)c3)cc2C(F)(F)F)CC1", "activity": 82.2}
{"smiles": "O=C(Nc1ccc(N2CCCCC2)cc1)c1ccccc1", "activity": 69.6}
{"smiles": "CN1CC(=O)N2C(c3ccc(Cl)cc3)c3[nH]c4ccccc4c3C[C@H]2C1=O", "note": "(stereo not given in full)", "activity": 94.7}
{"smiles": "CSc1nnc(NC(=O)c2nc(S(=O)(=O)Cc3ccccc3)ncc2Cl)s1", "activity": 83.6}
{"smiles": "COc1ccc2nc(NN=C(C)c3ccccn3)cc(C)c2c1", "activity": 74}
{"smiles": "O=C(NC1CC1)C1CCN(S(=O)(=O)c2ccc(Cl)c([N+](=O)[O-])c2)CC1", "activity": 65.2}
{"smiles": "CC1CCN(S(=O)(=O)c2ccc3c(c2)C(=NO)c2cc(S(=O)(=O)N4CCC(C)CC4)ccc2-3)CC1", "activity": 98.2}
{"smiles": "Cc1cc(C(=O)Nc2sc3c(c2C#N)CCC(C)C3)no1", "note": "(stereo not given)", "activity": 58.6}
{"smiles": "COc1ccc(C(=O)N/N=C(/C)c2cccc(NC(=O)c3ccccc3F)c2)cc1", "activity": 53.5}
{"smiles": "Cc1ccc2nc(-c3ccc(N)cc3)sc2c1", "activity": 83.2}
{"smiles": "O=C(Nc1ccc(NC(=O)C2CC2)cn1)c1ccccc1", "activity": 51.1}
{"smiles": "CC(C)Nc1ncnc2c1cnn2-c1ccc(Cl)cc1", "activity": 60.6}
{"smiles": "CCOc1ccc(-c2cc(C(=O)N/N=C(\\C)c3cccnc3)c3ccccc3n2)cc1", "activity": 74}
{"smiles": "CCOc1cc(/C=N/N=C(/N)c2nonc2N)cc(Br)c1OCc1ccc(Cl)cc1", "activity": 30.7}
{"smiles": "CC(OC(=O)c1ccc(S(C)(=O)=O)c([N+](=O)[O-])c1)C(=O)NC1C2CC3CC(C2)CC1C3", "note": "(stereo not given)", "activity": 77.8}
{"smiles": "Cc1ccc(/C=N/NC(=O)c2nn(C)cc2Cl)cc1", "activity": 62.2}
{"smiles": "COc1ccc2nc(Cl)c(/C=N/Nc3ccccn3)cc2c1", "activity": 64.5}
{"smiles": "COc1ccc2nc(NC(=O)c3ccc([N+](=O)[O-])o3)sc2c1", "activity": 37.6}
{"smiles": "CC(C)c1ccc(C(=O)Nc2cccnc2)cc1", "activity": 57.1}
{"smiles": "O=C1C(=C2CCc3ccccc32)Cc2ccccc21", "activity": 41.5}
{"smiles": "Nc1c(-c2cccs2)cnc2c(-c3ccc(F)cc3)cnn12", "activity": 57.5}
{"smiles": "c1ccn2cc(-c3ccc4c(c3)OCCO4)nc2c1", "activity": 89}
{"smiles": "CN1/C(=C/C(=O)c2cccs2)Sc2ccccc21", "activity": 60}
{"smiles": "O=C(C#Cc1ccccc1)c1ccccc1", "activity": 54}
{"smiles": "COc1ccc2oc(-c3ccc(NC(=O)c4ccc(N5CCOCC5)c([N+](=O)[O-])c4)cc3)nc2c1", "activity": 52}
{"smiles": "N#C/C(=C\\c1cc(Cl)cc(Cl)c1O)C(=O)NC1CCCCC1", "activity": 26.5}
{"smiles": "O=C(Nc1ccc(-c2cn3ccsc3n2)cc1)C1CC1", "activity": 75.1}
{"smiles": "COc1cccc(C(=O)Nc2nc3ccccc3[nH]2)c1", "activity": 91}
{"test_system": "not listed separately", "assay": "caspase-8 TRAIL sensitization, hit retest, confirmation, cell-based, NB7+caspase-8, with/without TRAIL, luminescence panel (AID 651596)", "settings": "NB7 neuroblastoma + caspase-8, without TRAIL, luminescence viability, without TRAIL, mean of runs, at 10 µM", "units": {"activity": "%"}}
{"smiles": "Cc1cc(C(=O)COC(=O)c2n[nH]c3ccccc23)c(C)n1C", "activity": 55.9}
{"smiles": "CCN(c1ccccc1)S(=O)(=O)c1ccc(OC)c(NC(=O)c2cc(F)c(F)c(F)c2F)c1", "activity": 87.5}
{"smiles": "Fc1cccc(C2NN=C(c3ccccc3)S2)c1", "note": "(stereo not given)", "activity": 58.5}
{"smiles": "CCCc1cc(=O)[nH]c(SCC(=O)c2c(N)n(CC(C)C)c(=O)n(C)c2=O)n1", "activity": 83.7}
{"smiles": "Cc1ccc(-c2cn3cc([N+](=O)[O-])ccc3n2)cc1", "activity": 41.5}
{"smiles": "COn1c(SCc2cccc(Cl)c2)nc2ccccc2c1=O", "activity": 26.3}
{"smiles": "O=C1C(=Cc2ccc(Cl)cc2)CCc2ccccc21", "activity": 78.7}
{"smiles": "CCCCCCc1cc2cc(C(=O)Nc3ccc(OC)cc3)c(=O)oc2cc1O", "activity": 32.5}
{"smiles": "O=C(Nc1ccccc1C(=O)N/N=C/c1ccncc1)c1ccccc1", "activity": 87.5}
{"smiles": "Cc1ccc2nc(-c3cccc(N)c3)[nH]c2c1", "activity": 59.6}
{"smiles": "O=C(N/N=C/c1ccccc1)c1ccc2c(c1)OCO2", "activity": 56.1}
{"smiles": "C[C@H](NC(=O)c1[nH]cnc1C(=O)Nc1ccc(CNC(=O)OC(C)(C)C)cc1)C(=O)OCc1ccccc1", "activity": 37.6}
{"smiles": "CCN1CCN(Cc2ccc(NC(=O)c3cc(NC(=O)C(=O)c4c[nH]c5ccccc45)cc(OC)c3)cc2C(F)(F)F)CC1", "activity": 77.7}
{"smiles": "O=C(Nc1ccc(N2CCCCC2)cc1)c1ccccc1", "activity": 58.5}
{"smiles": "CN1CC(=O)N2C(c3ccc(Cl)cc3)c3[nH]c4ccccc4c3C[C@H]2C1=O", "note": "(stereo not given in full)", "activity": 92.8}
{"smiles": "CSc1nnc(NC(=O)c2nc(S(=O)(=O)Cc3ccccc3)ncc2Cl)s1", "activity": 77.9}
{"smiles": "COc1ccc2nc(NN=C(C)c3ccccn3)cc(C)c2c1", "activity": 80.1}
{"smiles": "O=C(NC1CC1)C1CCN(S(=O)(=O)c2ccc(Cl)c([N+](=O)[O-])c2)CC1", "activity": 88.2}
{"smiles": "CC1CCN(S(=O)(=O)c2ccc3c(c2)C(=NO)c2cc(S(=O)(=O)N4CCC(C)CC4)ccc2-3)CC1", "activity": 99}
{"smiles": "Cc1cc(C(=O)Nc2sc3c(c2C#N)CCC(C)C3)no1", "note": "(stereo not given)", "activity": 52.6}
{"smiles": "COc1ccc(C(=O)N/N=C(/C)c2cccc(NC(=O)c3ccccc3F)c2)cc1", "activity": 62.1}
{"smiles": "Cc1ccc2nc(-c3ccc(N)cc3)sc2c1", "activity": 81.8}
{"smiles": "O=C(Nc1ccc(NC(=O)C2CC2)cn1)c1ccccc1", "activity": 57}
{"smiles": "CC(C)Nc1ncnc2c1cnn2-c1ccc(Cl)cc1", "activity": 67.4}
{"smiles": "CCOc1ccc(-c2cc(C(=O)N/N=C(\\C)c3cccnc3)c3ccccc3n2)cc1", "activity": 69.6}
{"smiles": "CCOc1cc(/C=N/N=C(/N)c2nonc2N)cc(Br)c1OCc1ccc(Cl)cc1", "activity": 37.3}
{"smiles": "CC(OC(=O)c1ccc(S(C)(=O)=O)c([N+](=O)[O-])c1)C(=O)NC1C2CC3CC(C2)CC1C3", "note": "(stereo not given)", "activity": 97.9}
{"smiles": "Cc1ccc(/C=N/NC(=O)c2nn(C)cc2Cl)cc1", "activity": 36}
{"smiles": "COc1ccc2nc(Cl)c(/C=N/Nc3ccccn3)cc2c1", "activity": 59.5}
{"smiles": "COc1ccc2nc(NC(=O)c3ccc([N+](=O)[O-])o3)sc2c1", "activity": 77.8}
{"smiles": "CC(C)c1ccc(C(=O)Nc2cccnc2)cc1", "activity": 56.2}
{"smiles": "O=C1C(=C2CCc3ccccc32)Cc2ccccc21", "activity": 48.9}
{"smiles": "Nc1c(-c2cccs2)cnc2c(-c3ccc(F)cc3)cnn12", "activity": 48.8}
{"smiles": "c1ccn2cc(-c3ccc4c(c3)OCCO4)nc2c1", "activity": 86}
{"smiles": "CN1/C(=C/C(=O)c2cccs2)Sc2ccccc21", "activity": 47}
{"smiles": "O=C(C#Cc1ccccc1)c1ccccc1", "activity": 96.6}
{"smiles": "COc1ccc2oc(-c3ccc(NC(=O)c4ccc(N5CCOCC5)c([N+](=O)[O-])c4)cc3)nc2c1", "activity": 24.4}
{"smiles": "N#C/C(=C\\c1cc(Cl)cc(Cl)c1O)C(=O)NC1CCCCC1", "activity": 47.6}
{"smiles": "O=C(Nc1ccc(-c2cn3ccsc3n2)cc1)C1CC1", "activity": 70.2}
{"smiles": "COc1cccc(C(=O)Nc2nc3ccccc3[nH]2)c1", "activity": 85.3}
